Source: PubChem BioAssay (National Center for Advancing Translational Sciences (NCATS))
An excerpt weighted towards active compounds, which were near 21% of everything screened.
Giardia FBPA inh = blocks Giardia fructose-bisphosphate aldolase activity. 290,000 compounds, 0.71% hits. purified Giardia FBPA. Potency, µM (titrated, usually from 59.6 µM), without a hit: top-dose activity, negative = inhibition, actives largely listed as inhibitors; note: potency is the fitted concentration of half-maximal effect; % is set by controls: 0 for no effect and ±100 for the full control effect; nearly all actives have a fitted effect of over 55% in size
Target sequence (A8B2U2 whole entry, looked up): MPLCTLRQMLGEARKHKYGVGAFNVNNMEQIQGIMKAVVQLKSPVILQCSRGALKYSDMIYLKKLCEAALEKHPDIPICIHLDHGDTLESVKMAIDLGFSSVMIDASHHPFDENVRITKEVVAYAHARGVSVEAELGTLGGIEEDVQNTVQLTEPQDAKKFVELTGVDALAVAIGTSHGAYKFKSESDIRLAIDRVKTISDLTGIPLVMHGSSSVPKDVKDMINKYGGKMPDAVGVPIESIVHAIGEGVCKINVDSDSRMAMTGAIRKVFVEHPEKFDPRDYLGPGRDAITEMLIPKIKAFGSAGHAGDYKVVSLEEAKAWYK
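Giardia FBPA (40 nM reagent) was preincubated 10 min at RT with compound (up to 57.5 uM final), then substrate plus GAPDH/TPI/NAD/arsenate coupling system with diaphorase/resazurin was added; resorufin fluorescence (525/598 nm) was read after 20 min.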
Cycloheximide cs = counter-screen hit for Shiga toxin inhibitors, cycloheximide; 300,000 compounds, 12% hits; max response, %; cell reporter, cycloheximide protein synthesis inhibition counterscreen; AID 2314; in the data active = max response mostly above about 13%, no sharp cut-off; inactive = mostly below about 14%; note: read at 38.3 µM for the half of the compounds with a filed dose; 0% is about no effect
NS1 inh = blocks influenza NS1 protein function. AID 2326. Potency, µM (highest dose often 46.1 µM), for inactives: top-dose activity, positive = more growth. 270,000 compounds, 0.4% hits; calls by dose curve; note: potency is the fitted concentration of half-maximal effect; actives are rising curves; nearly all actives have a fitted effect of over 50% in size
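In this qHTS, NS1 from influenza A is expressed in budding yeast, where it slows growth. Cells are switched from glucose to 2% galactose medium (pH 6.0, -URA), treated with compound, and growth recovery is read at OD600.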
Shiga inhibitor = blocks Shiga toxin action in Vero cells. Vero cells, Shiga toxin protein synthesis inhibition reporter. inhibition, % at 38.7 µM. 290,000 compounds, 9.2% hits; in the data active = inhibition mostly above about 28%, no sharp cut-off; inactive = mostly below about 43%; note: 0% is about no effect
Pf growth 96h = inhibits malaria parasite growth, 96 h. P. falciparum luciferase reporter growth, 96 h. Potency, µM (series often up to 28.7 µM), without a hit: at the top dose activity change, negative = inhibition, most hits filed as inhibitors. 320,000 compounds, 6.9% hits; note: potency is the fitted concentration of half-maximal effect; % is set by controls: 0 for no effect and ±100 for the full control effect
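Infected RBCs, 2% Hct / 0.05% parasitemia final; luciferase-reporter P. falciparum; cpd 96 h, 37 C, 5% CO2; luciferase detection reagent; luminescence.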
Pf growth 48h = inhibits P. falciparum growth in the first generation, 48 h; P. falciparum luciferase growth in erythrocytes, 48 h; Potency, µM (titrated, usually from 28.7 µM), without a hit: at the highest dose activity change, negative = inhibition, hits mostly inhibitors; 310,000 compounds, 5.9% hits; note: potency is the fitted concentration of half-maximal effect; % is set by controls: 0 for no effect and ±100 for the full control effect
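Luminescence readout; reporter = integrated firefly luciferase in P. falciparum. RBC culture at 2% hematocrit, 0.1% parasitemia final, 37 C/5% CO2; decreased signal taken as growth inhibition.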
* hit, by the source's call; i = inactive; ? = inconclusive; . = no result shown; [ ] = another dose, or the depositor's remark. Unless noted, calls come from the whole dose curve; as a rule, active = well fitted curve in the direction sought with a large enough effect; inconclusive = small, poorly fitted or top-dose-only effect, or another doubt; inactive = no such curve, though single readings can be large; an effect the other way counts as inactive or inconclusive.

SMILES	Giardia FBPA inh	Cycloheximide cs	NS1 inh	Shiga inhibitor	Pf growth 96h	Pf growth 48h
COc1ccc(-c2cc3nc(-c4ccccc4)cc(N4CCC(O)CC4)n3n2)cc1	-11%	3	-1%	12	-15%	10µM*
O=C(NC12CC3CC(CC(C3)C1)C2)c1ccc(-c2ccccc2Cl)o1	0%	44*	15%	161*	36%	-19%
CCOc1ccc(C(=O)NNC(=O)CNC(=O)c2ccc(C)s2)cc1OC	.	.	.	.	-15%	?
CC(OC(=O)Nc1cccc(Cl)c1)C(=O)O (configuration not stated)	8%	-6	-62%	-5	37%	3%
O=C1CSc2ccccc2N1Cc1ccc(F)cc1	4%	31*	-75%	23	?	-53%
COc1ccc(CCN2CC(C(=O)N(C)Cc3ccc(C)o3)CCC2=O)cc1 (configuration not stated)	0%	38*	-3%	74*	32%	7%
O=C(Nc1ccc(Cl)cc1)C1CCCN(c2cnccn2)C1 (configuration not stated)	.	24*	-77%	23	?	7%
OCCSCc1cc(Cl)cc(Cl)c1O	.	.	-10%	.	.	.
O=C(Nc1cccc(F)c1)c1ccc(S(=O)(=O)N2CCCCC2)cc1	-1%	11	-11%	8	-2%	?
C=CCNC(=O)C1CC2Cn3c(nc4cc5ccccc5cc43)C2N1C (configuration not stated)	6%	41*	?	38*	?	-6%
Cc1n[nH]c(=S)n1/N=C/c1ccc(OCc2ccc(Cl)cc2)cc1	4%	3	-46%	4	48%	52%
O=C(N/N=C/c1ccc([N+](=O)[O-])s1)c1cccc(Br)c1	-7%	-2	2%	5	4.1µM*	4.1µM*
CCOC(=O)c1c[nH]c2c3c(ccc2c1=O)CCCC3	-6%[12.9 µM]	22*	4%	45	?	0.33µM*
CCCCNC(=O)c1cccc(S(=O)(=O)N2CC3(C)CC2CC(C)(C)C3)c1 (configuration not stated)	.	.	.	.	12µM*	?
COc1ccc(-c2nc3ccc(C4=C(C)CC(=O)NN4)cc3[nH]2)cc1	.	.	.	.	7.6µM*	?
CCCC[C@]12Cc3cc(C#N)ccc3C(O1)c1c(cc(C)n(Cc3ccccc3)c1=O)O2	-5%[12.9 µM]	1	19%	i	?	?
Cn1cccc1C(=O)NCCc1ccc(Cl)cc1	.	46*	-2%	125*	87%	75%
O=C(O)c1ccc(/C=N/Nc2ncc(Cl)cc2Cl)cc1	?	21	-4%	65*	48%	45%
O=C(Nc1ccc(Oc2cccnc2)nc1)c1ccc(C(F)(F)F)cc1	-16%	17	-3%	19	?	?
COc1ccc(N2C(=O)[C@H]3CCC=C[C@H]3[C@@H]2c2ccccc2Br)cc1	1%	1	.	i	.	.
O=[N+]([O-])c1ccc2c(c1)nc1n2CCN(c2ccccc2)C1	-6%	37*	-41%	29*	?	?
CC(C)(C)CN1C(N)=NC[C@H]1Cc1ccc(O)cc1	7%	-3	0%	2	4.7µM*	?
O=C(CSc1ccc2nnc(CCNC(=O)c3ccccc3)n2n1)NCc1ccccc1	.	1	17%	18	?	-29%
CN1CC[C@@]2(CCCN(S(=O)(=O)c3ccccc3)C2)C1	-13%	.	.	.	.	.
CC1CCC(C(=O)O)NC1c1cccc(N2CCCC2=O)c1 (configuration not stated)	5%[12.9 µM]	.	.	.	.	.
SMILES	Giardia FBPA inh	Cycloheximide cs	NS1 inh	Shiga inhibitor	Pf growth 96h	Pf growth 48h
Cc1nc2nc(C)c(NS(=O)(=O)c3ccc(C4CCCCC4)cc3)c(=O)n2[nH]1	-10%	-4	10%	-8	?	16%
COc1ccc(-c2ccoc2)cc1[C@H]1[C@H]2C=CC[C@@H](C)[C@@H]2C(=O)N1Cc1ccccc1	-1%	-4	-15%	-7	?	10µM*
O=C(c1cc(-c2ccc(Cl)c(Cl)c2)on1)N1CCCCC1	11%	40*	0%	120*	?	82%
CCn1c(SCC(=O)N2CCN(c3ccccc3)CC2)nc2c([nH]c3ccccc32)c1=O	.	-1	16%	-5	-9%	-4%
O=C(NCc1n[nH]c(=O)c2ccccc12)C1CC(=O)N(c2ccc(Cl)cc2)C1 (configuration not stated)	.	.	.	.	52%	4%
CC(C)CN(C(=O)C(c1ccccc1)c1ccccc1)c1c(N)n(CC(C)C)c(=O)[nH]c1=O	7%	6	4%	13	-16%	?
COC(=O)c1sc(NC(=S)NC(=O)c2ccccc2Cl)nc1C	15%	40*	14%	65*	10%	106%
Brc1ccccc1C1=Nn2c(nnc2-c2ccccc2)SC1	3%	-3	-136%	-13	8.3µM*	?
CC(=O)c1ccc(N(CC(=O)NCCc2ccccc2)C(=O)c2csnn2)cc1	-5%	1	20%	20	9.3µM*	?
Cc1cccc(C)c1N(CC(=O)NCc1ccco1)C(=O)CNS(=O)(=O)c1ccc(F)cc1	.	2	2%	17	6%	-31%
CCOC(=O)C1CCN(C(=O)C(C)N(c2ccc(Oc3ccccc3)cc2)S(C)(=O)=O)CC1 (configuration not stated)	-2%	-2	-8%	3	?	?
c1ccc2c(c1)NC1(CCCC1)n1c-2nc2ccccc21	10%	27*	-37%	92*	18%	33%
CC(=O)NC(=O)c1ccc(-c2ccc(Cl)cc2)o1	5%	25*	-18%	17*	-29%	?
O=C(O)CSCCn1cccn1	-18%	-7	-3%	-11	13µM*	23%
COc1ccc(NC(=O)NCCCCc2ccccc2)cc1	.	22*	-1%	50	44%	?
Cc1nc(/N=C(\N)N(C)C)[nH]c(=O)c1C	-8%	-3	-6%	-11	41%	7%
Cc1cccc(C(=O)NNC(=O)c2ccc(-c3ccccc3)cc2)c1	1%	-1	6%	-9	?	8%
CSCCC(NC(=O)c1ccccc1)C(=O)OCC(=O)Nc1ccc(C)c(Cl)c1 (configuration not stated)	0%	0	-22%	14	.	27%
NC1=NC[C@H](Cc2ccc(O)cc2)N1CCC12CC3CC(CC(C3)C1)C2	5%	-3	3%	-3	1.9µM*	2.9µM*
